Test systems include HCT-15 colon; HT29 colon; SNB-75 CNS; SNB-19 CNS; U251 CNS; PC-3 prostate; SK-MEL-5 melanoma; UACC-62 melanoma; LOX IMVI melanoma; SK-MEL-28 melanoma; SK-MEL-2 melanoma; EKVX NSCLC; SN12C renal; UO-31 renal; TK-10 renal; ACHN renal; CAKI-1 renal; A498 renal; CCRF-CEM leukemia; MOLT-4 leukemia.
What all share (assay): NCI-60 one-dose screen, 48 h (100 = growth as untreated, 0 = no growth, -100 = all killed)
Common to all, as to settings: 10 µM unless noted

About 83,000 compounds went through this panel and 20% of them were active in at least one assay; those are over-represented in the sample as a whole.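 Values shown are percent growth following 48 h exposure of cells in 96-well plates to a single concentration of compound; below 10 was considered active.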 Values without a mark were called inactive. Calls of active or inactive are those of the source.

Regarding `COc1cc(CNC(=O)CCCC/C=C/C(C)C)ccc1OCc1nnc(Nc2ccc([N+](=O)[O-])cc2)o1`, the growth in the assay with HCT-15 colon was 81.2%; in the assay with HT29 colon, 71.7%; with SNB-75 CNS, 48.7%; in the assay with SNB-19 CNS, 54%; in the assay with U251 CNS, 48.6%; in the assay on PC-3 prostate it was 37.6%. Moreover, the growth was 46.3% with SK-MEL-5 melanoma; 39.6% in the assay on UACC-62 melanoma; 55.2% in the assay on LOX IMVI melanoma; 74.3% in the assay on SK-MEL-28 melanoma; 78.9% in the assay on SK-MEL-2 melanoma; 74.7% in the assay on EKVX NSCLC. Besides, the growth in the assay with SN12C renal is 49%; in the assay with UO-31 renal, 58.7%; with TK-10 renal, 84.1%; with ACHN renal, 41.2%; with CAKI-1 renal, 33.6%; in the assay with A498 renal it was 56.8%. In addition, the growth in the assay on CCRF-CEM leukemia was 78.9%; with MOLT-4 leukemia, 84.2%.
For `O=C1c2cccc3cccc(c23)C(=O)N1N1C(=O)c2cccc3c(N4CCOCC4)ccc(c23)C1=O`, the growth with HCT-15 colon was 101%; in the assay on HT29 colon it was 107%; in the assay with SNB-75 CNS it was 58.5%; in the assay with SNB-19 CNS it was 87.8%; with U251 CNS it was 90.7%; in the assay on PC-3 prostate it was 91.2%. Further, the growth in the assay with SK-MEL-5 melanoma was 101%; with UACC-62 melanoma, 90.5%; in the assay with LOX IMVI melanoma, 90.2%; with SK-MEL-28 melanoma it was 102%; in the assay with SK-MEL-2 melanoma, 107%; in the assay with EKVX NSCLC, 94.1%. Besides, the growth is 88.8% with SN12C renal; 68.7% in the assay on UO-31 renal; 141% in the assay on TK-10 renal; 95% in the assay on ACHN renal; 87.4% in the assay on CAKI-1 renal; 64.3% in the assay on A498 renal. Further, the growth in the assay on CCRF-CEM leukemia is 122%; in the assay on MOLT-4 leukemia, 108%.
Consider `C=CCn1c(SCC(=O)Nc2ccc(C(=O)/C=C/c3ccc(Cl)cc3)cc2)nnc1-c1cc(-c2ccc(S(N)(=O)=O)cc2)nc2ccccc12`, for which the growth in the assay with HCT-15 colon is 96.5%; in the assay with HT29 colon, 97.4%; in the assay with SNB-75 CNS, 56%; with SNB-19 CNS it was 81.4%; in the assay on U251 CNS, 71.2%; in the assay with PC-3 prostate, 71.8%. In addition, the growth is 76.8% in the assay on SK-MEL-5 melanoma; 71.9% in the assay on UACC-62 melanoma; 92.3% in the assay on LOX IMVI melanoma; 92.1% with SK-MEL-28 melanoma; 103% in the assay on SK-MEL-2 melanoma; 94.6% in the assay on EKVX NSCLC. Besides, the growth with SN12C renal was 90.2%; with UO-31 renal, 82.8%; with TK-10 renal, 99.9%; in the assay with ACHN renal, 98.1%; in the assay on CAKI-1 renal, 66.3%; with CCRF-CEM leukemia, 54.2%. In the assay with MOLT-4 leukemia, the growth is 66.1%.
For the compound `O=C(N/N=C/c1ccc(F)cc1)c1ccc(C(F)(F)F)nc1Nc1cccc(C(F)(F)F)c1`, the growth in the assay on HCT-15 colon was 0.43% (active); in the assay on HT29 colon, 1.2% (active); in the assay on SNB-75 CNS, 0.243% (active); in the assay with SNB-19 CNS it was 18.4%; in the assay with U251 CNS, -41% (active); in the assay with PC-3 prostate, -1.21% (active). Also, the growth with SK-MEL-5 melanoma was -30.6% (active); in the assay with UACC-62 melanoma, -6.64% (active); in the assay on LOX IMVI melanoma, -23.7% (active); in the assay with SK-MEL-28 melanoma it was 12.7%; in the assay with SK-MEL-2 melanoma, -29.1% (active); in the assay with EKVX NSCLC, 4.22% (active). In addition, the growth was -12.1% (active) in the assay with SN12C renal; -18.4% (active) with UO-31 renal; 3.93% (active) with TK-10 renal; -3.72% (active) in the assay on ACHN renal; -7.66% (active) in the assay on CAKI-1 renal; 0.801% (active) in the assay with CCRF-CEM leukemia. In addition, the growth in the assay on MOLT-4 leukemia is -20.3% (active).
For `COc1cc2c(c(OC)c1OC)-c1ccc(OC)c(=O)cc1[C@@H](NC(=O)CCl)CC2`, the growth with HCT-15 colon was 7.81% (active); with HT29 colon, 4.97% (active); in the assay with SNB-75 CNS, 78.9%; in the assay with SNB-19 CNS, 39.1%; in the assay on U251 CNS it was 4.55% (active); in the assay on PC-3 prostate, 22.8%. The growth with SK-MEL-5 melanoma was -73.7% (active); in the assay on UACC-62 melanoma it was 20.8%; in the assay with LOX IMVI melanoma it was -18.2% (active); in the assay on SK-MEL-28 melanoma it was 47%; in the assay with SK-MEL-2 melanoma, 41.1%; in the assay with EKVX NSCLC it was 74.3%. The growth in the assay with SN12C renal is 19.3%; in the assay with UO-31 renal, 32.8%; with TK-10 renal, 34.1%; in the assay on ACHN renal it was 25.4%; in the assay on CAKI-1 renal, 30.1%; with A498 renal it was -4.98% (active). Further, the growth is 15.3% in the assay with CCRF-CEM leukemia and 20.9% in the assay on MOLT-4 leukemia.
As to `CC1(C)CC[C@]2(C(=O)O)CC[C@]3(C)C(=CC[C@@H]4[C@@]5(C)C/C(=C/O)C(=O)C(C)(C)[C@@H]5CC[C@]43C)[C@@H]2C1`, the growth in the assay on HCT-15 colon was 24.4%; with HT29 colon, 26.6%; in the assay on SNB-75 CNS, 95.4%; with SNB-19 CNS, 60.1%; with U251 CNS, 28.3%; with PC-3 prostate it was 31.4%. The growth is 67.8% in the assay on SK-MEL-5 melanoma; 61.6% with UACC-62 melanoma; 27.4% in the assay with LOX IMVI melanoma; 52.2% with SK-MEL-28 melanoma; 104% with SK-MEL-2 melanoma; 88.6% in the assay with EKVX NSCLC. The growth was 65.7% in the assay on SN12C renal; 57.7% with UO-31 renal; 58.1% in the assay with TK-10 renal; 20% in the assay on ACHN renal; 48.6% in the assay on CAKI-1 renal; 16.3% with CCRF-CEM leukemia. Moreover, the growth in the assay on MOLT-4 leukemia is 7.85% (active).
As to `CCOC(=O)c1cc(C(=O)c2cc(OC)c(OC)c(OC)c2)n2ccc(-c3ccncc3)cc12`, the growth in the assay on HCT-15 colon was 99.4%; in the assay on HT29 colon it was 91.5%; in the assay on SNB-75 CNS, 88.8%; in the assay on SNB-19 CNS, 94.4%; with U251 CNS, 93.2%; in the assay with PC-3 prostate, 75.2%. Moreover, the growth was 82.8% in the assay on SK-MEL-5 melanoma; 98.4% in the assay with UACC-62 melanoma; 99% in the assay on LOX IMVI melanoma; 110% in the assay with SK-MEL-28 melanoma; 86.5% in the assay with SK-MEL-2 melanoma; 101% in the assay with EKVX NSCLC. Besides, the growth in the assay on SN12C renal is 97.8%; in the assay with UO-31 renal it was 70.3%; with TK-10 renal, 100%; in the assay with ACHN renal it was 99.8%; in the assay with CAKI-1 renal it was 84.5%; with A498 renal it was 85.6%. Further, the growth in the assay with CCRF-CEM leukemia is 90%; in the assay with MOLT-4 leukemia, 115%.

Values taken from PubChem BioAssay (NCI).
